# Compound activity as filed in PubChem BioAssay.
# NS1 function inh: qHTS Assay for Inhibitors of Influenza NS1 Protein Function | Potency, µM (titrated, usually from 46.1 µM), for the others: at the top dose activity, positive = more growth | 0.4% of 270,000 active | AID 2326, 2010; calls by dose curve; further: potency means the concentration at half of the fitted maximal effect; actives are rising curves; nearly all actives have a fitted effect of over 50% in size
#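 S. cerevisiae expressing influenza A NS1, grown in glucose, washed, then diluted 1:100 into pH 6.0 -URA galactose medium with 23 nl compound. Growth recovery read as OD600; NS1-free strain serves as control.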
# Shiga inhibitor: A qHTS for Small Molecule Inhibitors of Shiga Toxin | 9.2% of 290,000 active | Vero cells, Shiga toxin protein synthesis inhibition reporter | inhibition, % at 38.7 µM | AID 2315, 2010; in the data active means inhibition mostly above about 28%, no sharp cut-off; inactive means mostly below about 43%; further: 0% is about no effect
# Pf growth 48h: Primary qHTS for delayed death inhibitors of the malarial parasite plastid, 48 hour incubation; P. falciparum luciferase growth in erythrocytes, 48 h; Potency, µM (top dose mostly 28.7 µM), for inactives: at the highest dose activity change, negative = inhibition, actives largely listed as inhibitors; 5.9% of 310,000 active; further: potency means the concentration at half of the fitted maximal effect; on the % scale 0 is the no-effect control and ±100 the full control effect
#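 Read-out is firefly luciferase luminescence from an integrated reporter in P. falciparum, so falling signal marks reduced parasite growth. Infected erythrocytes were at 2% hematocrit and 0.1% parasitemia (final) in Albumax-supplemented RPMI 1640.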
# Pf growth 96h: Primary qHTS for delayed death inhibitors of the malarial parasite plastid, 96 hour incubation. P. falciparum luciferase reporter growth, 96 h. Potency, µM (doses to about 28.7 µM), without a hit: at the top dose activity change, negative = inhibition, usual class: inhibitors. 6.9% of 320,000 active; further: potency means the concentration at half of the fitted maximal effect; on the % scale 0 is the no-effect control and ±100 the full control effect
#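 Parasite growth measured via integrated firefly luciferase reporter in P. falciparum. Infected erythrocytes at 2% hematocrit, 0.05% parasitemia final were treated 96 hours at 37 C under 5% CO2, and luminescence was read.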
# FBPA Giardia inh: qHTS Assay for Inhibitors of Fructose-1,6-bisphosphate Aldolase from Giardia Lamblia; A8B2U2; purified Giardia FBPA; Potency, µM (series often up to 59.6 µM), without a hit: at the highest dose activity, negative = inhibition, hits mostly inhibitors; 0.71% of 290,000 active; AID 2451, 2010; further: potency means the concentration at half of the fitted maximal effect; on the % scale 0 is the no-effect control and ±100 the full control effect; nearly all actives have a fitted effect of over 55% in size
# Target sequence (A8B2U2 whole entry, looked up): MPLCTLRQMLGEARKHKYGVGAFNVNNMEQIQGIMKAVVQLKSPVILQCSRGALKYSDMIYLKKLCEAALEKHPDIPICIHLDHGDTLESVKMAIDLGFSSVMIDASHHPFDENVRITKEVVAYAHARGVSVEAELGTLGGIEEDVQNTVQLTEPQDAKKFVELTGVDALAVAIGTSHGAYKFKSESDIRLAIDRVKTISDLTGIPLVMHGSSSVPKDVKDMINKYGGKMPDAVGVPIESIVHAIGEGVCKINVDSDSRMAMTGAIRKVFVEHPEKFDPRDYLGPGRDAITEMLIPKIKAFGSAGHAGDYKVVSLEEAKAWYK
#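 Giardia FBPA (40 nM reagent) was preincubated 10 min at RT with compound (up to 57.5 uM final), then substrate plus GAPDH/TPI/NAD/arsenate coupling system with diaphorase/resazurin was added; resorufin fluorescence (525/598 nm) was read after 20 min.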
# Cycloheximide cs: Cycloheximide Counterscreen for Small Molecule Inhibitors of Shiga Toxin | cell reporter, cycloheximide protein synthesis inhibition counterscreen | max response, % | 12% of 300,000 active; in the data active means max response mostly above about 13%, no sharp cut-off; inactive means mostly below about 14%; further: read at 38.3 µM for the half of the compounds with a filed dose; 0% is about no effect
# * marks the source's active call; other numbers are inactive results; i = inactive; ? = inconclusive; nt = not tested or not shown; + = active, no number; [ ] = another dose, or the depositor's remark. Shown are actives, neighbours in structure and some others; about 21% of the full set was active somewhere. Unless noted, the call rests on the fitted dose curve; in most records, active means well fitted curve in the direction sought with a large enough effect; inconclusive means small, poorly fitted or top-dose-only effect, or another doubt; inactive means no such curve, though single readings can be large; an effect the other way counts as inactive or inconclusive.
SMILES,NS1 function inh,Shiga inhibitor,Pf growth 48h,Pf growth 96h,FBPA Giardia inh,Cycloheximide cs
CSC1=NCCN1C(=O)c1ccc(C)cc1,1%,-12,-1%,20%,0%,-1
O=C(Nc1cnccn1)c1cccs1,-17%,66,0%,nt,2%,19*
CCc1ccc(OCC(=O)N/N=C\c2ccco2)c([N+](=O)[O-])c1,0%,+,22%,14%,-1%,16*
O=[N+]([O-])c1cccc(/C=N/Nc2nc(NCc3ccccc3)nc(N3CCOCC3)n2)c1O,1%,5,6.6µM*,?,-9%,18
CCOC(=O)C1=C(CN2CCN(C(=O)c3ccco3)CC2)NC(=O)NC1c1ccc(F)cc1 (stereo unspecified),-5%,-3,10µM*,33%,nt,8
O=C(CSc1ccc2ccccc2n1)c1ccc2c(c1)OCO2,-4%,104*,nt,115%,1%,53*
CC(=O)Nc1ccc(NS(=O)(=O)c2ccc(Cl)c(C(=O)O)c2)cc1,2%,5,-8%,40%,3%,-3
Cn1cc(Br)c(C(=O)N/N=C/c2cc3ccccc3nc2Cl)n1,12%,50*,60%,?,nt,15*
COc1ccc(N2C(N)=C(C#N)C(c3ccsc3)C3=C2CCCC3=O)c(OC)c1 (stereo unspecified),25%,7,?,3.7µM*,?,6
Cc1ccc(Nc2ccc(C(=O)NCCc3ccccc3)cn2)cc1,5%,15,?,?,4%,12*
N=C1C(c2nc3ccccc3[nH]2)=C(O)CN1c1ccc(F)cc1,-10%,28,nt,71%,13%,38*
OC(COc1ccc(OCc2ccccc2)cc1)CN1CCCCC1 (stereo unspecified),-6%,74*,13%,nt,-5%,31*
COc1cc(OC)c(C(=O)Nc2ccc(S(=O)(=O)N3CCCCC3)cc2)cc1OC,nt,nt,?,15µM*,nt,nt
CC(C)Cc1nnc(NC(=O)C2CSC3(C)CCC(=O)N23)s1 (stereo unspecified),nt,nt,?,7%,nt,nt
CCN1CCN(S(=O)(=O)c2cc3c(cc2Cl)NC(=O)CO3)CC1,-7%,-10,13%,-22%,-5%,-2
O=C(/C=C/c1cccc([N+](=O)[O-])c1)OCC(=O)c1ccccc1,-1%,-3,13%,11%,-3%,-5
O=C(NCCCc1nc2ccccc2[nH]1)c1ccc(F)cc1,nt,-3,13%,10µM*,3%,4
O=C(CSc1nc2ccccc2[nH]1)N=Nc1c(O)[nH]c2ccccc12,0%,0,35%,79%,-11%,17*
COc1cccc2cc(C(=O)NCc3ccccc3Cl)c(=O)oc12,4%,-2,36%,?,9%,-2
CC(NC(=O)c1cccc(N2CCCC2=O)c1)c1ccc2c(c1)OCCO2 (stereo unspecified),-3%,-2,?,12µM*,-9%,-2
Cc1cnc(CNc2ncncc2-c2ccccc2C#N)cn1,nt,nt,nt,nt,-6%,nt
Cc1ccc(N2C(=O)NC(=O)/C(=C/c3cnc(-c4ccccc4)nc3)C2=O)cc1C,5%,15,1%,50%,1%,-3
COC(=O)c1c(-n2c(C)cc(C=O)c2C)sc2c1CCCC2,-3%,96,10µM*,?,2%,16
Cc1ccc(S(=O)(=O)N(C(=O)c2ccncc2)c2ccc(OC(=O)c3ccncc3)c3ccccc23)cc1,-21%,-15,10µM*,9.3µM*,-23%,-3
Cc1cc2c(NC(=O)CCCC(=O)O)cccc2nn1,3%,17,6%,21%,-13%,-1
SMILES,NS1 function inh,Shiga inhibitor,Pf growth 48h,Pf growth 96h,FBPA Giardia inh,Cycloheximide cs
CC(=O)c1cccc(NC(=O)c2c(-c3c(F)cccc3Cl)noc2C)c1,nt,nt,17%,32%,nt,nt
Cc1cccc(/C=N\NC(=O)c2ccc(Cl)cc2)c1O,-6%,82*,?,-20%,6%,62*
Cc1ccc(S(=O)(=O)c2cc3c(=O)n4ccccc4nc3n(CC3CCCO3)c2=N)cc1 (stereo unspecified),7%,nt,nt,nt,nt,nt
COc1ccc(Oc2ncc3nc(-c4cccs4)c(=O)n(Cc4cccs4)c3n2)cc1,nt,nt,nt,nt,-5%,nt
O=C(Nc1ccc(OC(F)(F)F)cc1)c1cnc2n(c1=O)CCS2,-31%,21,73%,37%,4%,16*
COc1ccc(NC(=O)C(NC(=O)CC2NC(=O)NC2=O)c2ccccc2)cc1 (stereo unspecified),12%,-13,26%,-14%,4%,-1
Cc1ccc2nc(SCC(=O)O)nc(C)c2c1,0%,-21,18%,-6%,-4%,-2
COc1cc2c(cc1OC)CN(CC(=O)Nc1ccc(C)c(C)c1)CC2,-5%,-5,?,?,0%,-2
Cc1ccc(-n2nnnc2SCC(=O)NCC2(N3CCCCC3)CCCCC2)c(C)c1,nt,nt,10µM*,7.4µM*,nt,nt
N#C/C(=C(/O)c1cc2ccccc2o1)c1nc2ccccc2s1,-23%,13,49%,165%,-5%,13
COc1cc2c3nnc(-c4ccc(F)cc4)c-3cn(Cc3ccccc3F)c2cc1OC,nt,35,0.37µM*,0.74µM*,2%,1
Cc1cccn2c(=O)c3cc(C(=O)N4COCC4(C)C)sc3nc12,nt,19,40%,37%,-1%,10
Oc1ccccc1N=N/C(=N/Nc1ccccc1O)c1ccccc1,nt,nt,4.1µM*,8.3µM*,nt,nt
CCOC(=O)c1c(C)[nH]c(C(=O)N(C)CC(=O)Nc2ccc(OC)cc2)c1C,nt,nt,-24%,?,nt,nt
COc1ccc(C)cc1NS(=O)(=O)c1ccc(Cl)nc1,nt,nt,?,7%,nt,nt
Cc1ccc(NC(=O)COc2ccc(C(=O)c3ccccc3)cc2)c(O)c1,3%,-5,?,?,1%,-2
CN(C)S(=O)(=O)c1ccc(N2CCCC2)c(C(=O)Nc2nc(-c3ccc(F)cc3)cs2)c1,8%,-8,9.3µM*,?,0%,-1
CCOc1ccc(S(=O)(=O)N(CC)CC(=O)NC2CC2)cc1,8%,-3,?,-26%,nt,-2
Cc1ccn2c(=O)c(C(=O)NC3CCCCC3C)c(O)nc2c1 (stereo unspecified),nt,nt,2.3µM*,?,nt,nt
CC(=O)NC1(NC(C)=O)CCN(C)CC1,6%,-3,22%,-7%,4%,-1
CCCCCCCc1cc2c(cn1)=C(OC)C(C)(OC(C)=O)C(=O)C=2Cl (stereo unspecified),nt,nt,nt,nt,-7%,nt
Cc1ccc(-n2ncc3c(NCc4ccco4)ncnc32)c(C)c1,-21%,15,-12%,?,-13%,16*
